Data published in the supplement of paper PMC11732987, “Enantioselective OTUD7B fragment discovery through chemoproteomics screening and high-throughput optimisation” (Communications Chemistry, 2025).

What was measured:
Assay in all cases: log2 ratio of Biotin-Ahx-Ub-VS probe labelling (fragment/DMSO); higher = less target engagement (more negative = stronger competition), active = hit call of the paper (q ≤ 0.05, log2 ratio ≤ -1)
Conditions in all cases: compound concentration: 200 uM; treatment time: 3 h
[1] = molecular target: T1, ALG13 (UniProt Q9NP73)
T1 sequence (whole entry): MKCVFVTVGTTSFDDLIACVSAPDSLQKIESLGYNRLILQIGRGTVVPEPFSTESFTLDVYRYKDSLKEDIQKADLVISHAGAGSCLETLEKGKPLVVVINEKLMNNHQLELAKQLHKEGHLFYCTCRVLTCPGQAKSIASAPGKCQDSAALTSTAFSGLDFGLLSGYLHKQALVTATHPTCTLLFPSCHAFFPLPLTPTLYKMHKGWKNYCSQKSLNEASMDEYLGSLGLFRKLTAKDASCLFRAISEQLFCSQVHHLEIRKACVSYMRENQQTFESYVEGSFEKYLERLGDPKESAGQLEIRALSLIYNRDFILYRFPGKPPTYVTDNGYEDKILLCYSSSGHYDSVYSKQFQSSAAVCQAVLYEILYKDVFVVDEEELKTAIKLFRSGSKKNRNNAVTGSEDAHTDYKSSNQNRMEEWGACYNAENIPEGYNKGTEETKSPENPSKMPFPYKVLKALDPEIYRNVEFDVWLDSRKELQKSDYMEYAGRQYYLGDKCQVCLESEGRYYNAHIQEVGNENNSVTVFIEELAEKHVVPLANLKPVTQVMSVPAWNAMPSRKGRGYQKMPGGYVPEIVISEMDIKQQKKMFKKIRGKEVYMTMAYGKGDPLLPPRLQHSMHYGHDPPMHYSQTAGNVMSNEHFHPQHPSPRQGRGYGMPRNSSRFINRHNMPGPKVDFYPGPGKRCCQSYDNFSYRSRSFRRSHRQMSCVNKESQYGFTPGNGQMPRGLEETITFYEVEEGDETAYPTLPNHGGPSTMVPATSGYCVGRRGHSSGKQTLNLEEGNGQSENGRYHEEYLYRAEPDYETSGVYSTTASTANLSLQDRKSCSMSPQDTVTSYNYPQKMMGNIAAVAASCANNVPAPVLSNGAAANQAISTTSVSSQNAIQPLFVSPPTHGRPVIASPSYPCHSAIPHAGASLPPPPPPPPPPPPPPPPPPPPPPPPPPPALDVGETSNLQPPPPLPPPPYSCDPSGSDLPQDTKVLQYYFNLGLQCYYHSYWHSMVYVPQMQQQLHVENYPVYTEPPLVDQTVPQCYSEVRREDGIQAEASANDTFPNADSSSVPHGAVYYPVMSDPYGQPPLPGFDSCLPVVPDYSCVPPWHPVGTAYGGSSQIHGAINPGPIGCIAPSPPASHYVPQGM
How it was run: (§1)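 Triplicate samples of HEK293T lysate, 495 µg each, received fragment at 200 µM or vehicle for 3 h, followed by Biotin-Ahx-Ub-VS (0.5 µM final) for 1 h. After NeutrAvidin enrichment of labelled DUBs and LysC/trypsin digestion, peptides were run by diaPASEF LC-MS/MS. The values are average log2 fragment/vehicle ratios from global-median-normalised Spectronaut label-free quantities, tested by unpaired t-test on proteins having ≥2 unique peptides.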

[2] = molecular target: ATXN3 (UniProt P54252)
How it was run: as §1

[3] = molecular target: T2, BAP1 (UniProt Q92560)
T2 sequence (whole entry): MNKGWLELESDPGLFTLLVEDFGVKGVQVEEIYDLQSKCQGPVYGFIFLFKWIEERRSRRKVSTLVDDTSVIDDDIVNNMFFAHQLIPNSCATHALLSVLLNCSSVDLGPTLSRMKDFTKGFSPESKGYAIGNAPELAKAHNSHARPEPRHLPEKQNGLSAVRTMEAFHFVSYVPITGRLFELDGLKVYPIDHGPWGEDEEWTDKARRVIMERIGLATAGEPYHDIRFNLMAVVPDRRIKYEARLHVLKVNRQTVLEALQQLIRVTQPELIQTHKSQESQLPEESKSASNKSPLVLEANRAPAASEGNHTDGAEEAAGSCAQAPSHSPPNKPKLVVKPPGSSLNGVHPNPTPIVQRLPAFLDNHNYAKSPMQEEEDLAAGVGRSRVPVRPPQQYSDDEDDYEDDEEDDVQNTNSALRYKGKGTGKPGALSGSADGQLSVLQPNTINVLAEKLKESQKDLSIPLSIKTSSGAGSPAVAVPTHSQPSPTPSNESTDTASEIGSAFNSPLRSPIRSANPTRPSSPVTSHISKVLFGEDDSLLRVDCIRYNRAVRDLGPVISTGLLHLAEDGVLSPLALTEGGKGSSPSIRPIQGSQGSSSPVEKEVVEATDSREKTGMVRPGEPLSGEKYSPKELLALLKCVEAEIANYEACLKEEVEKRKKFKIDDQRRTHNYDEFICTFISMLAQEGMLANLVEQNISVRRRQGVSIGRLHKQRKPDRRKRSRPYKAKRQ
How it was run: as §1

[4] = molecular target: EIF3F (UniProt O00303)
How it was run: as §1

[5] = molecular target: EIF3H (UniProt O15372)
How it was run: as §1

[6] = molecular target: T3, FAM105A (UniProt Q9NUU6)
T3 sequence (whole entry): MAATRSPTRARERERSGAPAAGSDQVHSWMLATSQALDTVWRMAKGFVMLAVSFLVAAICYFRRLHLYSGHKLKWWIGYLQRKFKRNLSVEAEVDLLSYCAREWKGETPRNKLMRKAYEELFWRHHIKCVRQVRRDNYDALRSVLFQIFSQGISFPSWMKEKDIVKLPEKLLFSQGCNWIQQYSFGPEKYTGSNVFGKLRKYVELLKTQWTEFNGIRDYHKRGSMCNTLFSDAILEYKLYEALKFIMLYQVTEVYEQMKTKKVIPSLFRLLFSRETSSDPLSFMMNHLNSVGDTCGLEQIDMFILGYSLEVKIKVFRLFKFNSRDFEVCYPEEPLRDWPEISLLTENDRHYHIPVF
How it was run: as §1

[7] = molecular target: OTUB1 (UniProt Q96FW1)
How it was run: as §1

[8] = molecular target: T4, OTUD4 (UniProt Q01804)
T4 sequence (whole entry): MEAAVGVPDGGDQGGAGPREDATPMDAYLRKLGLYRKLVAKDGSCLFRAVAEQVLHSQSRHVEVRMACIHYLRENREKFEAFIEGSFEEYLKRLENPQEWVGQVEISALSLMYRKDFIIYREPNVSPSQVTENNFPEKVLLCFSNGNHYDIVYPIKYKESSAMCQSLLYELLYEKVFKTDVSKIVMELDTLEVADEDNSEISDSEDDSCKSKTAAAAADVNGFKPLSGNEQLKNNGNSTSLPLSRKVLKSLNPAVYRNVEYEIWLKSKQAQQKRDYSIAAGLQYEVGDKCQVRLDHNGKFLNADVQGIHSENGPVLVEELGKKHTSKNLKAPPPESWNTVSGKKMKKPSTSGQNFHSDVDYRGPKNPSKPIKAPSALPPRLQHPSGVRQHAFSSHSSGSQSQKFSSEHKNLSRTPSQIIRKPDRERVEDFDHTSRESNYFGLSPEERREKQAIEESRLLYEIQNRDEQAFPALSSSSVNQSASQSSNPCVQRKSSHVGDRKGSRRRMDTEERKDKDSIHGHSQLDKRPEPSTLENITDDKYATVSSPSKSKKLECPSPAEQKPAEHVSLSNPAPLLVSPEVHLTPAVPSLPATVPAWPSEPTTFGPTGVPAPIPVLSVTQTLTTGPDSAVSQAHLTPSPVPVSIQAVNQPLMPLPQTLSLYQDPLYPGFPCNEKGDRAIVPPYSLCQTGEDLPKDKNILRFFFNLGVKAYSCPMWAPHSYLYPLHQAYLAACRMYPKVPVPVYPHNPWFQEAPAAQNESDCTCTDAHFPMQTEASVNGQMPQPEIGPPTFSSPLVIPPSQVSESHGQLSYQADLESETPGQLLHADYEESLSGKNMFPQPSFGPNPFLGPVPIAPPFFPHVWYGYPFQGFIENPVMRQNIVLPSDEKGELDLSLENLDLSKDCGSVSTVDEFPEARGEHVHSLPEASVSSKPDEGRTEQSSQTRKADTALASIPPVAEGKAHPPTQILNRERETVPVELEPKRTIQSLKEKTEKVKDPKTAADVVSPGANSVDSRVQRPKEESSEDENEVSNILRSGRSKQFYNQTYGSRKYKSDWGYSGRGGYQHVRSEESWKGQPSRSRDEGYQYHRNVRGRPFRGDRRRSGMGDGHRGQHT
How it was run: as §1

[9] = molecular target: T5, OTUD5 (UniProt Q96G74)
T5 sequence (whole entry): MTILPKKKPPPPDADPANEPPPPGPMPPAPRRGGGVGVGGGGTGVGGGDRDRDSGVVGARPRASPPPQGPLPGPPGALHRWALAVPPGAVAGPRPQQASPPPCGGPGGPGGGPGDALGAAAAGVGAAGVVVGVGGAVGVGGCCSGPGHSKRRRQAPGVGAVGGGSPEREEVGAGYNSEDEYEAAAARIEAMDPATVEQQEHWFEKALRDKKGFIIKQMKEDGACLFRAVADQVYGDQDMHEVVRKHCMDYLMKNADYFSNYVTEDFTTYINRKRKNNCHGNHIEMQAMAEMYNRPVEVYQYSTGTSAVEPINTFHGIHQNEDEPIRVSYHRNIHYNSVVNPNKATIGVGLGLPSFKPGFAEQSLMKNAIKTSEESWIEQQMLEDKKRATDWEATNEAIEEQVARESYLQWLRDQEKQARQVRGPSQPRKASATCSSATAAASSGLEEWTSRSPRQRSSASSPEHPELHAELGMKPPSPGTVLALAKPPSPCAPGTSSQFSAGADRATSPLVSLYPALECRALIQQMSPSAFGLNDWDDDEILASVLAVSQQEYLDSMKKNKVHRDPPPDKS
How it was run: as §1

Measured: log2 ratio of Biotin-Ahx-Ub-VS probe labelling

Chain of EIF3H (O15372 whole entry): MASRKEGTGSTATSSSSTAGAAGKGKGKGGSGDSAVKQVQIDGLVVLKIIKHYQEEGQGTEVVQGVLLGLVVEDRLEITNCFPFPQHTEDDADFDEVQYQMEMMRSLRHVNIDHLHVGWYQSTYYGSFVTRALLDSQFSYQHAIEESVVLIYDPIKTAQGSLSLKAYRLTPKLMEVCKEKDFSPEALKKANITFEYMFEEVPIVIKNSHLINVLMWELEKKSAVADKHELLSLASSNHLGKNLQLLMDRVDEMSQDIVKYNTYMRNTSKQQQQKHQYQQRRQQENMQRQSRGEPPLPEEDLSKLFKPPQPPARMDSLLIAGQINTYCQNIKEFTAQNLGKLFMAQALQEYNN
Chain of ATXN3 (P54252 whole entry): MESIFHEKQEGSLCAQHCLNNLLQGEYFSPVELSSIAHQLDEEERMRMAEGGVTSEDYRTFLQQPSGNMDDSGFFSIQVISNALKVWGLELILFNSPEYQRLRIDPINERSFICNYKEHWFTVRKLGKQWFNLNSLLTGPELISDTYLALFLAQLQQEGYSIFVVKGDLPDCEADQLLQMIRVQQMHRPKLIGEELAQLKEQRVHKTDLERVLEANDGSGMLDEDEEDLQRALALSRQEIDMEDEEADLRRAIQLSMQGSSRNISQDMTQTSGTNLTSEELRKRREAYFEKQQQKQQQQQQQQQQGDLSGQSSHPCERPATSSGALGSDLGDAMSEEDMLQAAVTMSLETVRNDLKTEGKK
Chain of EIF3F (O00303 whole entry): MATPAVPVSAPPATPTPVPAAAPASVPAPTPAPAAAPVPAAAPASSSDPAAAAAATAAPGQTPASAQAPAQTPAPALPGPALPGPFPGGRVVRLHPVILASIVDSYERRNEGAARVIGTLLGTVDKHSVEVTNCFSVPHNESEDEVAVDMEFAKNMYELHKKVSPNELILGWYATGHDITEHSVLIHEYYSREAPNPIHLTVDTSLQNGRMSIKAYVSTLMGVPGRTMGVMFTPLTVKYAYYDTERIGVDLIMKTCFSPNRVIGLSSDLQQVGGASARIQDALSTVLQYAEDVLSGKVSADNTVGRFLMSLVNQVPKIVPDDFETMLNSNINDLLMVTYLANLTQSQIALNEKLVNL
Chain of OTUB1 (Q96FW1 whole entry): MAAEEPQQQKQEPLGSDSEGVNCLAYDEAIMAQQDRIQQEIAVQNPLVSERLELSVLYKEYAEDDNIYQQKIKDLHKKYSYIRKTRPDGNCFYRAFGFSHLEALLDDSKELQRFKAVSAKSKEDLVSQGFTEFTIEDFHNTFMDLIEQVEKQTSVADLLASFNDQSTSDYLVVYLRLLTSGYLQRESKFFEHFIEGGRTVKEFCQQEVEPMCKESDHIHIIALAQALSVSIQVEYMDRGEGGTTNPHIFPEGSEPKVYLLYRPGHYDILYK

O=C(CCl)N1CC2(CCOCC2)C1
inactive: [1] -0.597 | [2] -0.356 | [3] -0.382 | [4] 0.0073 | [5] 0.061 | [6] -0.00776 | [7] -0.183 | [8] -0.122 | [9] -0.493
